The whole screen tested about 69,000 compounds, of which about 8,600 (12%) showed an effect of 50% or more. Many of the other results were omitted from the sample, so strong results are more common in it than they were.

This assay deals with Plasmodium berghei. As to the kind of experiment: Screen against P. berghei liver stage (PbLuc), transformed with Luciferase, at 10uM. It counts as functional, HepG2. Conditions: tested at 10 uM.
Consider `N#CC1(C(=O)N2CCOC(c3ccc(F)cc3)C2)CCCCC1` (stereo not given), for which the INHIBITION came out at -14.2%.

For `CS(=O)(=O)N1CCO[C@@H]2CN(C(=O)Cc3cccs3)CC[C@@H]2C1`, the INHIBITION was 16.8%.

Consider `COc1cccc(N2CC3(CCN(Cc4nccn4C)C3)CC2=O)c1` (stereo not given), for which the INHIBITION is listed as 40.4%. The same measure for `C[C@H](c1ccc(Cl)cc1)n1c(C2CC2)n[nH]c1=O`: 24.4%. Take `Cc1nc2n(n1)CC(NCc1csc(-c3ccsc3)n1)CC2` (stereo not given): the INHIBITION turned out to be 22.55%. Regarding `CC(=O)NC1CCN(c2ccnc(C3CCNCC3)c2)CC1`, the INHIBITION was 2.55%. As for `Cc1nc(CO[C@@H]2CN(Cc3ccco3)[C@@H]3COC[C@@H]32)cs1`, the INHIBITION is 18.2%. The same measure for `CCC(C)NC(=O)CS(=O)(=O)Cc1nc(-c2cccs2)no1` (stereo not given): 46.4%; for `O=C(NCC1CCC2(CC1)OCCO2)c1cccc(-n2cccn2)c1`: 30.2%.

For `OC(CNCCn1cccn1)c1cccc(F)c1` (stereo not given), the INHIBITION was found to be -15.5%. The same measure for `CC(C)(C)c1ccc(OCC(=O)O)c(CN2C[C@H]3CC(O)C[C@H]3C2)c1` (stereo not given in full): 40.55%. The value for `COC(=O)CC(NC(=O)c1ccccc1OC)c1cccs1` (stereo not given) was 40%; that for `Cc1nc(CN2CCC(c3nc4ccccc4n3C)CC2)co1` was 42.3%. Regarding `Cc1nn(C)c(N(C)C)c1CNC(C)COc1ccc(F)cc1` (stereo not given), the INHIBITION was -59.4%. The value for `Cc1cc(C(=O)NCc2cc(C)oc2C)no1` was -13%.

For `Cc1cccc(N2CC3(CCN(Cc4nccn4C)C3)CC2=O)c1` (stereo not given), the INHIBITION is reported as 52%. The value for `Cc1cc(C)nc(N2CCOC(c3cc(CCO)[nH]n3)C2)n1` (stereo not given) was 2.99%; that for `CS(=O)(=O)NCCCNC(=O)c1cccc(-n2cccc2)c1` was 13.4%; that for `O=C(Nc1nc2c(s1)CNCC2)NC1CCCC1` was 44.5%. `NC(=O)CSCC(=O)NC1(c2cccc(Cl)c2)CC1`: the INHIBITION worked out at 38.6%. The same measure for `O=C1CCC2(CCNCC2)CN1Cc1nncn1CCc1ccccc1`: 0.348%. `O=C1COC2(CCN(CC3CCC3)CC2)CN1c1cncnc1`: the INHIBITION is given as 8.67%.

As for `CCOC(=O)[C@@H]1[C@@H](O)C(=O)N(C)C12CCN(C(=O)c1ccco1)CC2`, the INHIBITION was -3.5%. The value for `CN1CCN(C(=O)[C@H]2CC[C@@H]3[C@@H](CCN3Cc3ccsc3)O2)CC1` was 52%; that for `O=S(=O)(N1CCCC1)N1CCN(CC2CCCO2)CC1` (stereo not given) was 33.4%.

In the case of `COc1ccc(C(N)=O)cc1NCc1ncc(C(C)(C)C)o1`, the INHIBITION came to 15.7%. The value for `Cn1ccnc1-c1ccc(NC[C@H]2CCc3ccccc3O2)nn1` was 60%; that for `Cc1cnn(CCNCC(O)c2ccc(C(F)(F)F)cc2)c1` (stereo not given) was 23.3%. The same measure for `COc1cc(C2SCC(=O)Nc3[nH]ncc32)cc2c1OCO2` (stereo not given): 30.2%; for `COc1ccc(C(C)NCc2c[nH]nc2C)cc1OC` (stereo not given): -43%; for `CNCc1cn(C2CCN(CCC(C)c3ccccc3)CC2)nn1` (stereo not given): 3.06%. Take `CN(Cc1ccccn1)C1COC2(CCN(Cc3cccnc3)CC2)C1` (stereo not given): the INHIBITION is reported as 38.1%. For `COc1ccc2nnc(CCCC(=O)NCCc3ccccc3)n2n1`, the INHIBITION amounted to -31%. The value for `CN(C)CCOCC1CN(Cc2cccc(F)c2)Cc2nccn2C1` (stereo not given) was 86.7%.

On to `Cc1nc(C)c(C(=O)N2CCc3c(C)cccc32)o1`, for which the INHIBITION came out at 5.91%.

As to `Cc1nc(-c2cccc(N3CCC(N[C@@H]4CCOC4)CC3)c2)cs1`, the INHIBITION is recorded as 44.1%. The same measure for `CCn1nc(C)c(CN(CCCOC)Cc2ccccn2)c1C`: 41.5%; for `CN(C)c1ncc(NC(=O)N2CCC(CN3CCCC3)C2)cn1` (stereo not given): -45%; for `CC(C)(C#N)C(=O)Nc1nccn1Cc1ccc(Br)cc1`: 60.1%. Consider `COc1ncc(CN(C)C(C)c2cccnc2)cn1` (stereo not given), for which the INHIBITION is given as 5.85%.

In the case of `O=C(c1ccoc1)N1CCOC2(COCCN(CC3CC3)C2)C1` (stereo not given), the INHIBITION stood at 71.3%.

In the case of `CC(=O)N1CCc2nc(C3CCN(C(=O)c4ccccc4)C3)ncc2C1` (stereo not given), the INHIBITION is -29.8%.

`CCc1[nH]c2c(CNc3cncc(C(=O)OC)n3)cc(C)cc2c1C`: the INHIBITION is reported as 45%. The value for `CN1CCC(N2CC[C@H](c3nc4ccc(C(F)(F)F)cc4[nH]3)C2)CC1` was 24.3%; that for `Cc1cc(C)n(CC(=O)N2Cc3cnc(C(C)(C)C)nc3C2)n1` was 51.3%. As for `CCC(CN1CCOCC1)n1cncc1-c1ccc2c(c1)CCCN2C` (stereo not given), the INHIBITION is 39.7%. On to `c1cnn(CC2CCCN2c2ncnc3c2CCC3)c1` (stereo not given), for which the INHIBITION was found to be 59.7%.

`CCCc1cc(NCCCC2CCOC2)n2nccc2n1` (stereo not given): the INHIBITION turned out to be -7.65%. Turning to `CNc1cc(C2CN(CC(=O)N(C)C)CCO2)nc(C)n1` (stereo not given), the INHIBITION was determined as 14.7%. The same measure for `CN1CCOC(CNC(=O)CCCOc2ccccc2F)C1` (stereo not given): 52%; for `CN(CC(=O)N1CCN(c2cnccn2)CC1)c1ccc(Cl)cn1`: -1.38%.

For `Cn1ccnc1CNC(=O)c1cnc(C2CCNCC2)cn1`, the INHIBITION stood at 33%. The value for `Cc1cccc(N2N=C(C(=O)NC(C)Cn3cccn3)CCC2=O)c1` (stereo not given) was 50.5%; that for `Cc1cc(CN2CC[C@H]3OCC[C@@]3(C(=O)NC(C)C)C2)no1` was 6.32%; that for `CC(C)c1nc(CN(C)C(=O)CCNC(=O)c2ccccc2F)no1` was 12.4%. With `CCC(CNC(=O)c1cccc(S(=O)(=O)NC)c1)N1CCCC1` (stereo not given), the INHIBITION turned out to be 18%. The value for `Cc1nc[nH]c1CN1CCn2nc(CN3Cc4ccccc4C3)cc2C1` was 22.8%; that for `COc1cccc([C@H]2CN(C(=O)c3noc4c3CCCC4)C[C@@H]2N)c1` was 31.4%. For the compound `COc1c(C)cnc(CN2CCCC(c3noc(C4CC4)n3)C2)c1C` (stereo not given), the INHIBITION was found to be 17.1%. The same measure for `O=C(c1cc(C2CC2)[nH]n1)N1CCN(Cc2ccc(Cl)cc2)CC1`: 74.7%; for `CCCNC(=O)c1cc(-c2cnc(N3CCCC3)nc2)cn1C`: 64.9%. The value for `COc1ccc(C(=O)N2CCN(C(=O)CCCc3cn[nH]c3)CC2)cc1` was 26.4%. As for `CS(=O)(=O)N1CCC2(COCc3cnc(-c4ccccc4)nc32)C1` (stereo not given), the INHIBITION was -69.9%. The same measure for `Cc1cc(C)c(C#N)c(N2CCC3(CCCN(CCO)C3=O)C2)n1` (stereo not given): -17.2%.

On to `Cn1cnnc1S(=O)(=O)Cc1cc(Cl)c2c(c1)OCCO2`, for which the INHIBITION was 63.8%. The same measure for `Cc1cc(C)n(CC(=O)N2CCC(c3cc4cccnc4[nH]3)CC2)n1`: 1.62%; for `N#Cc1cccnc1Oc1cc(F)c(CN2CCCC2)c(Cl)c1`: 11.4%; for `COc1c(CNCc2ccc(C(=O)N3CCCC3)cc2)c(C)nn1C`: 64.9%.

In the case of `Cc1cc(C(=O)N2CCn3c(COCC4CCCC4)cnc3C2C)on1` (stereo not given), the INHIBITION is reported as 37.3%.

As for `CS(=O)(=O)N1CCO[C@@H]2CN(C(=O)c3cccnc3)C[C@@H]2C1`, the INHIBITION is 2.7%. The value for `CCC(C)(NCC(=O)Nc1nc(C)cs1)c1nc(C)cs1` (stereo not given) was 12.2%.

On to `CCNC(=O)c1ccc2c(c1)nc1n2CCN(Cc2ccco2)C1`, for which the INHIBITION was -9.48%. The same measure for `COc1ccccc1C(O)CNC(=O)Nc1ccccn1` (stereo not given): 35.9%; for `c1ccc2oc(CCCN3CCCC(Cn4cncn4)C3)nc2c1` (stereo not given): 45.7%. The value for `O=C1Nc2ccccc2CC12CCCN2Cc1ccccn1` (stereo not given) was 27.5%. The value for `Cn1cc(C(=O)N[C@@H]2CN(Cc3cccs3)[C@@H]3CCCO[C@@H]32)cn1` was 15.1%; that for `CCc1cnc(N2C[C@@H]3C[C@H](C(=O)N4CCOCC4)[C@H](C2)O3)nc1` was 28.5%. Consider `Cc1cccc(CN2CC[C@@H]3[C@@H]2CCN3C(=O)c2cc(C)oc2C)n1`, for which the INHIBITION is given as -6.23%. In the case of `CN(C)S(=O)(=O)N(Cc1cscn1)c1ccccc1`, the INHIBITION was found to be 62.4%. The same measure for `Cn1nc(C(C)(C)C)cc1NC(=O)Cn1ccccc1=O`: 54.3%. The value for `CC(C)c1nn(C)c(Cl)c1CNCC(=O)N1CCN(C)CC1` was 26.4%.

Consider `c1cc(-c2nnc([C@H]3CCN(C4CCOCC4)C3)o2)ccn1`, for which the INHIBITION was 54%. On to `CC(C)C(=O)NC1COC2(CCN(Cc3cccnc3)CC2)C1` (stereo not given), for which the INHIBITION is reported as 16.1%. In the case of `Cc1nnc(N2CCOC(C)C2)c(C#N)c1C` (stereo not given), the INHIBITION is given as 7.4%.

With `CCCNC(=O)C[S+]([O-])Cc1csc(C2CCCCC2)n1` (stereo not given), the INHIBITION is reported as 23%. The same measure for `Cc1ccc(CN2CCC3(C2)C(=O)N(CC(C)C)c2ccccc23)s1` (stereo not given): 65.1%; for `CCN(CCO)C[C@@H]1CN(c2cccc(C(F)(F)F)n2)C[C@@H]1CO`: 3.13%; for `Cc1nc(Nc2ccc(Cl)cn2)sc1C(=O)NCCCN1CCCCC1`: 52.3%. For `CN(C)CCNC(=O)CCC1CCN(C(=O)c2ccc(O)cn2)CC1`, the INHIBITION stood at 26.8%. Consider `COc1ccc(C(=O)CN(C2=NCCCCC2)c2ccccc2)cc1`, for which the INHIBITION stood at 20.1%.

For `CS(=O)(=O)N1CCC(Nc2ccnc3ccc(Cl)cc23)CC1`, the INHIBITION was determined as -20.6%. The same measure for `CC(NCc1cnc(C2CCC2)s1)c1cccc(-n2ccnc2)c1` (stereo not given): 29.7%; for `CCOc1ccc2nc(CN3CCC(CNC(C)=O)C3)ccc2c1` (stereo not given): 51.5%; for `COC(=O)Cn1c(=O)[nH]c2cn(-c3ccc(C)cc3)c(=O)n21`: -1.04%. As for `c1cncc(CN2CCn3cc(CN4CCCCC4)nc3C2)c1`, the INHIBITION is on record as 35.8%. The value for `CCCN(C)S(=O)(=O)N1CCCC1c1ccco1` (stereo not given) was 10.47%. The same measure for `CCN(CC(=O)N(C)C)S(=O)(=O)c1cnc2c(c1)c(C)nn2C`: 51.1%. For `CCNc1ncc(C(=O)NC(CC)c2ccnn2C)cn1` (stereo not given), the INHIBITION is on record as 48.2%.

For `CCNC(=O)[C@@H]1C[C@H](NC(=O)c2cc(CC)n[nH]2)CN1Cc1ccsc1`, the INHIBITION is -20.5%.

In the case of `CC(=O)N1CC2(CCN(Cc3ccc(Cl)cc3)CC2)Cc2ccccc21`, the INHIBITION was found to be 61.5%. `CNC(=O)[C@@H](C)NC(=O)c1cc(-c2ccc(F)cc2)c(C)s1`: the INHIBITION is reported as 12.4%. For the compound `COc1ccc(CN2C[C@H](N3CCCC3=O)[C@@H]3OCCC[C@@H]32)cc1`, the INHIBITION is given as 48.2%.

As for `CN(Cc1cn2c(n1)CN(Cc1nccs1)CC2)Cc1ccco1`, the INHIBITION is given as 43.9%.

Regarding `COc1ccc(-n2nnc(C(=O)O)c2-c2ccccn2)cc1`, the INHIBITION is on record as 32.2%. Turning to `Cn1cnc2c1CCN(Cc1ccc(Cl)c3cccnc13)C2`, the INHIBITION was 31.1%. The same measure for `c1cncc(N2CCOCC3(CCCN(Cc4cccs4)C3)C2)c1` (stereo not given): 59.1%. The value for `O=C(c1ccnnc1)N1C[C@H](OCc2ccccn2)[C@H]2COC[C@H]21` was 5.67%; that for `CCc1[nH]c2c(CNc3cncc(C(=O)N(C)C)n3)cc(C)cc2c1C` was 14.3%; that for `O=C1N(CCO)CCCC12CCN(Cc1noc(C3CCCC3)n1)C2` (stereo not given) was 22.7%.

On to `Cc1nn(C)c(C)c1C1CCCN1CC(=O)Nc1cc(C(C)C)no1` (stereo not given), for which the INHIBITION is -1.14%.
